From the supplement of paper PMC3545927
The other results are listed elsewhere or left out. The true hit rate is not given.

Target: furin, P09958
Experiment: furin cleavage Z-score vs untreated control; higher = more cleavage, active = 3.5 or more, inactive = 1 or less, 8 variable residues between constant flanks
How it was run: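 Read counts from sequencing released DNA gave abundance for each bead-bound 8-mer peptide–cDNA fusion cut by purified furin over 7.5, 15 or 30 min. The cleavage Z-score compares log counts with furin-free reactions after lowess adjustment and median absolute deviation scaling.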
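Also: purified furin at 1:10 enzyme:substrate in 50 mM HEPES pH 7.5.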

Sequence of furin, P09958 (P09958 whole entry): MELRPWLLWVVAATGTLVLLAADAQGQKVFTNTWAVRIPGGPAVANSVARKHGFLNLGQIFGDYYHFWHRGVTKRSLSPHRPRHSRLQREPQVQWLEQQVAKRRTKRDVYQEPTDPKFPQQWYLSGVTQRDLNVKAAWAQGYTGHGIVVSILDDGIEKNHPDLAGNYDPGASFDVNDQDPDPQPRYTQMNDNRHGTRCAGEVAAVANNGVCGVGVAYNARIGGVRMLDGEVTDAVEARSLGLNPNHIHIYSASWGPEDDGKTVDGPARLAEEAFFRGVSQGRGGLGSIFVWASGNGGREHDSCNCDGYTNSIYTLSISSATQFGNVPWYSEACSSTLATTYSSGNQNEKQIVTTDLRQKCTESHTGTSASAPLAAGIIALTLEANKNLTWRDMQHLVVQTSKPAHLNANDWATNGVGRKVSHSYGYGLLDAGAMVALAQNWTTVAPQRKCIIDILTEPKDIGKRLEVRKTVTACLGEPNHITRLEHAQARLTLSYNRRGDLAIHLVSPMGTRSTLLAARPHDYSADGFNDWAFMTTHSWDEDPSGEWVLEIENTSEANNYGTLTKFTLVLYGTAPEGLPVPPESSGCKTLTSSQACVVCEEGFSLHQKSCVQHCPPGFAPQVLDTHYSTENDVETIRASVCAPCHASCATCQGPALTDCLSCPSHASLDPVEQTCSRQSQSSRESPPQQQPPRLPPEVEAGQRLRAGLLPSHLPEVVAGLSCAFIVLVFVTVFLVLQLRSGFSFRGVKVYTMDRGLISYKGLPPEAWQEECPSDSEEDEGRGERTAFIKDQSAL

Row | Sequence | furin cleavage Z-score (7.5 min) | furin cleavage Z-score (15 min) | furin cleavage Z-score (30 min)
1 | CADNEVVTSTAGNASASA [HC2301] | -1.07 (inactive) | -0.505 (inactive) | 0.105 (inactive)
2 | CAQSFQVAHLAGNASASA [HC771] | 0.912 (inactive) | 0.131 (inactive) | 0.722 (inactive)
3 | CAEVVTNTWVAGNASASA [HC158] | -1.52 (inactive) | -0.248 (inactive) | -0.0393 (inactive)
4 | CAFCHSKKKCAGNASASA [HC857] | -1.27 (inactive) | -0.504 (inactive) | -0.238 (inactive)
5 | CAALAAYCLSAGNASASA [HC995] | 1.28 | -0.793 (inactive) | 0.489 (inactive)
6 | CARSLRFVTLAGNASASA [FS-1793] | 0.3 (inactive) | 1.63 | 1.68
7 | CARTRKFVVDAGNASASA [FS-2315] | 0.233 (inactive) | -0.721 (inactive) | -0.0413 (inactive)
8 | CARLRRVICAAGNASASA [FS-2997] | -0.794 (inactive) | -0.656 (inactive) | -0.232 (inactive)
9 | CAREKKDVPLAGNASASA [FS-3187] | 0.508 (inactive) | 2.05 | -1.3 (inactive)
10 | CARFVRFVPLAGNASASA [FS-1706] | 1.17 | 1.76 | 4.38 (active)
11 | CADDGRTCVDAGNASASA [FS-1981] | -1.75 (inactive) | -1.46 (inactive) | -0.526 (inactive)
12 | CARFDRQASAAGNASASA [FS-2011] | -0.397 (inactive) | -0.361 (inactive) | -1.3 (inactive)
13 | CARFIRGVVDAGNASASA [FS-2332] | 3.17 | 2.98 | 5.27 (active)
14 | CARFVRDACAAGNASASA [FS-2928] | 0.546 (inactive) | 1.42 | 3.66 (active)
15 | CARKKKCKICAGNASASA [FS-2689] | -0.917 (inactive) | -0.723 (inactive) | -0.00697 (inactive)
16 | CAMTPCSAHLAGNASASA [HC2466] | -1.89 (inactive) | 0.877 (inactive) | -0.495 (inactive)
17 | CAEFPCHRPSAGNASASA [HC2327] | -0.796 (inactive) | -0.578 (inactive) | -1.81 (inactive)
18 | CAEITTPCSGAGNASASA [HC1964] | -1.53 (inactive) | -0.885 (inactive) | -1.78 (inactive)
19 | CATTACSGSWAGNASASA [HC1863] | -0.8 (inactive) | -0.656 (inactive) | -0.444 (inactive)
20 | CASHPCSAHLAGNASASA [HC2495] | 1.02 | 0.719 (inactive) | 0.0481 (inactive)
21 | CAWRCRVARSAGNASASA [FS-897] | 5.68 (active) | 5.73 (active) | 6.03 (active)
22 | CASPPVVPQSAGNASASA [HC768] | -0.954 (inactive) | 0.785 (inactive) | -0.882 (inactive)
23 | CASHAVVARSAGNASASA [FS-1080] | 4.85 (active) | 4.91 (active) | 5.66 (active)
24 | CAYLSRVARSAGNASASA [FS-738] | 9.42 (active) | 9.32 (active) | 8.94 (active)
25 | CAAPPPSWDQAGNASASA [HC960] | -0.113 (inactive) | -0.447 (inactive) | -0.277 (inactive)
26 | CALVILNAASAGNASASA [HC536] | 1.04 | -0.834 (inactive) | 0.192 (inactive)
27 | CAEAPCHRPSAGNASASA [HC2323] | 0.662 (inactive) | -0.37 (inactive) | -0.247 (inactive)
